# Measurements: PubChem BioAssay
# Values joined by “and” are separate entries in the source; they are usually repeats but may differ in a detail not shown here. Equal values may be shown once. Active and inactive are the calls of the source. Unless noted, how the calls were made is not given here.
# Legend:
# [1] = circadian clock period modulators, cell-based, LOPAC library, luminescence reporter (AID 2774); conditions: circadian reporter cells, at 7 µM, actives lie on both sides;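 further: values are relative to mean of DMSO wells on each plate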
# [2] = tested on: Hepatitis C virus NS3 helicase; assay: HCV NS3 helicase inhibitors, primary screen, biochemical, fluorescence polarization, LOPAC1280 library (AID 687035; in the data active means inhibition above about 37%); conditions: Purified HCV NS3 helicase, Cy5-dT15 ssDNA binding fluorescence polarization; stronger effect = higher value; concentration not given here
# [3] = Cy5 fluorescence quenching or enhancement artefacts, artefact control for HCV NS3 helicase inhibitor project, biochemical, LOPAC1280 (AID 687037); conditions: Cy5-DNA-NS3h complex fluorescence interference counterscreen
# [4] = tested on: Aerobactin synthetase IucA (Klebsiella pneumoniae); assay: IucA aerobactin synthetase inhibitors, biochemical, Tocris library, absorbance (AID 1345561); conditions: purified IucA enzyme assay, absorbance (OD) read-out; stronger effect = lower value;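 tested at 8 µM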;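 further: 100% = enzyme without compound and 0% = no enzyme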
# [5] = sensitizers of A549 cells to miR-34 induction, primary screen, imaging, A549 dox-inducible miR-34, nuclei and caspase counts (AID 1347080;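 active means compounds whose cell count with miR-34 switched on is under 0.7 times the count with it off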); conditions: A549 miR-34 inducible, Hoechst nuclei count, 48 h
# [6] = phospholipid biosynthesis inhibitors in animal cells, primary screen, cell-based, LOPAC library, screen 4 (AID 1347384); conditions: phospholipid biosynthesis inhibition screen, at 10 µM
# [7] = viability rescue of complex I mutant cybrids, primary screen, cell-based, galactose medium, ATP luminescence (AID 1645843;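 active means z-score of at least 1.8 in each of two replicates, scored against plate mean and spread of sample wells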;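 further: positive z means more ATP and so rescue of galactose-driven cybrid death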); conditions: complex I mutant cybrid cells, 72 h, stronger effect = higher value
# [8] = stronger effect = lower value, cell number ratio, induced over uninduced
# [9] = measured here: relative caspase fold change +Dox/-Dox
# [10] = measured here: total cells with miR-34 induction, stronger effect = lower value
# [11] = measured here: total cells without miR-34 induction
SMILES,period change [1],inhibition [2],fluorescence ratio (interference) [3],remaining activity [4],"fold change [5, 8]","fold change [5, 9]","cell count [5, 10]","cell count [5, 11]",outcome [6],z-score [7]
CC(=O)NNC(=O)N1Cc2ccccc2Oc2ccc(Cl)cc21,-0.025 h (inactive),-1% (inactive),1 (inactive),100% (inactive),0.965 (inactive) and 0.956 (inactive),0.954 and 0.9,10200 and 8650,10600 and 9060,inactive,1.17 (inactive) and 0.635 (inactive)
O=C(O)c1cc(=O)c2c(Cl)cc(Cl)cc2[nH]1,-0.065 h (inactive),-1% (inactive),1 (inactive),90.4% (inactive),0.981 (inactive) and 0.957 (inactive),0.527 and 0.88,10000 and 8540,10200 and 8930,inactive,0.135 (inactive) and -0.315 (inactive)
CC(C)NC[C@H](O)COc1cccc2[nH]ccc12,0.125 h (inactive),-2% (inactive),1 (inactive),102% (inactive),0.97 (inactive) and 0.927 (inactive),1.45 and 1.12,9970 and 8970,10300 and 9670,inactive,-0.095 (inactive) and -0.03 (inactive)
NC(N)=NC(N)=Nc1cccc(Cl)c1,0.15 h (inactive),-4% (inactive),1 (inactive),77.4% (inactive),0.947 (inactive) and 0.85 (inactive),1.12 and 1.01,10300 and 7530,10900 and 8860,inactive,-0.165 (inactive) and -0.935 (inactive)
CC(C)(CO)Cc1cc(C(C)(C)C)c(O)c(C(C)(C)C)c1,0.05 h (inactive),0% (inactive),1 (inactive),101% (inactive),1.04 (inactive) and 0.971 (inactive),1.88 and 0.81,7090 and 8690,6800 and 8950,inactive,-1.4 (inactive) and -0.73 (inactive)
Cc1nc2c(OCc3ccccc3)cccn2c1CC#N,-0.02 h (inactive),1% (inactive),1 (inactive),113% (inactive),1.04 (inactive) and 0.99 (inactive),1.18 and 1.15,9420 and 8410,9080 and 8490,inactive,1.07 (inactive) and 2.13 (inactive)
CCCCCCCC/C=C\CCCCCCCC(=O)NCCO,0.02 h (inactive),-1% (inactive),1 (inactive),112% (inactive),1.03 (inactive) and 1.01 (inactive) and 0.976 (inactive),0.948 and 0.828 and 0.812,10400 and 5960 and 9000,10100 and 5900 and 9210,inactive,-1.28 (inactive) and -0.79 (inactive)
COc1ccccc1N1CCN(CCCCN2C(=O)c3ccccc3C2=O)CC1,0.18 h (inactive),-3% (inactive),1 (inactive),97.1% (inactive),1.11 (inactive) and 0.969 (inactive),1.56 and 0.971,9310 and 9300,8410 and 9600,inactive,-0.155 (inactive) and -0.92 (inactive)
Nc1ncnc2c1ncn2C1CCCO1 (stereo not given),-0.01 h (inactive),-1% (inactive),1 (inactive),110% (inactive),0.951 (inactive) and 0.846 (inactive) and 0.927 (inactive),1.64 and 1.08 and 0.781,9560 and 5440 and 8660,10100 and 6440 and 9350,inactive,0.435 (inactive) and -0.32 (inactive)
CCn1c(=O)[nH]c2cc(Cl)c(Cl)cc21,0.01 h (inactive),-2% (inactive),1 (inactive),114% (inactive),0.936 (inactive) and 0.878 (inactive),1.34 and 0.845,8830 and 7930,9440 and 9020,inactive,0.275 (inactive) and 0.885 (inactive)
Clc1ccc(N2CCN(Cc3c[nH]c4ncccc34)CC2)cc1,0.105 h (inactive),12% (inactive),1 (inactive),95.2% (inactive),1.07 (inactive) and 0.896 (inactive),0.721 and 0.794,9090 and 6380,8470 and 7120,inactive,-0.965 (inactive) and -1.05 (inactive)
CC(C)(C=O)Cc1cc(C(C)(C)C)c(O)c(C(C)(C)C)c1,0.05 h (inactive),0% (inactive),1 (inactive),125% (inactive),1.05 (inactive) and 0.927 (inactive),1.79 and 0.718,9400 and 9850,8980 and 10600,inactive,-1.33 (inactive) and -0.18 (inactive)
C[C@@H](CN1CCC(Cc2ccccc2)CC1)[C@@H](O)c1ccc(O)cc1,0.12 h (inactive),-3% (inactive),1 (inactive),113% (inactive),0.971 (inactive) and 0.906 (inactive),0.907 and 0.699,9590 and 8970,9880 and 9910,inactive,-1.21 (inactive) and -0.605 (inactive)
CC[C@H](NC(=O)c1c(C)c(-c2ccccc2)nc2ccccc12)c1ccccc1,0.09 h (inactive),1% (inactive),1 (inactive),110% (inactive),1.28 (inactive) and 0.912 (inactive),1.6 and 0.801,6890 and 7500,5390 and 8230,inactive,1.77 (inactive) and 1.96 (inactive)
N[C@@H](CS(=O)O)C(=O)O,0.04 h (inactive),-5% (inactive),0.9 (inactive),124% (inactive),1.01 (inactive) and 0.998 (inactive),1.54 and 0.698,10700 and 8340,10600 and 8360,inactive,0.58 (inactive) and 0.25 (inactive)
COc1cc2c(CCNC(C)=O)c[nH]c2cc1Cl,-0.08 h (inactive),-1% (inactive),1 (inactive),94.8% (inactive),1.06 (inactive) and 0.902 (inactive),2.61 and 0.855,9840 and 8550,9250 and 9470,inactive,0.525 (inactive) and -0.185 (inactive)
C[C@H](NC(=O)/C(C#N)=C/c1ccc(O)c(O)c1)c1ccccc1,0.035 h (inactive),-1% (inactive),1 (inactive),111% (inactive),0.957 (inactive) and 0.876 (inactive),2.11 and 1.78,6810 and 7420,7120 and 8470,inactive,-1 (inactive) and -0.545 (inactive)
S=C(S)N1CCCC1,0.08 h (inactive),-2% (inactive),1 (inactive),87.7% (inactive),0.892 (inactive) and 0.97 (inactive),1.02 and 0.891,6850 and 8740,7680 and 9010,inactive,-1.38 (inactive) and -1.23 (inactive)
N#Cc1cc2nc(O)c(O)nc2cc1[N+](=O)[O-],0.03 h (inactive),-1% (inactive),1 (inactive),114% (inactive),1.02 (inactive) and 0.856 (inactive),1.08 and 1.89,9680 and 8420,9500 and 9840,inactive,0.385 (inactive) and 0.185 (inactive)
Cn1cc(C(=O)OCC2CCN(CCNS(C)(=O)=O)CC2)c2ccccc21,0.07 h (inactive),-1% (inactive),1 (inactive),123% (inactive),1.06 (inactive) and 0.932 (inactive),1.51 and 0.946,9310 and 9140,8780 and 9810,inactive,-0.825 (inactive) and -0.425 (inactive)
O=C(O)C1=CCCN(CCON=C(c2ccccc2)c2ccccc2)C1,-0.05 h (inactive),1% (inactive),1 (inactive),122% (inactive),1.08 (inactive) and 0.953 (inactive),0.8 and 1.02,9470 and 9840,8800 and 10300,inactive,0.145 (inactive) and -0.05 (inactive)
CN=c1nc(-c2ccccc2)n(-c2ccccc2)s1,-0.055 h (inactive),8% (inactive),1 (inactive),118% (inactive),0.91 (inactive) and 0.922 (inactive),1.06 and 0.764,3550 and 4090,3900 and 4440,inactive,-1.38 (inactive) and -0.73 (inactive)
O=C1NC(c2cccc([N+](=O)[O-])c2)=CCN1c1ccccc1O,-0.125 h (inactive),-4% (inactive),1 (inactive),111% (inactive),0.967 (inactive) and 1.03 (inactive) and 0.928 (inactive),1.12 and 1.35 and 0.882,10200 and 5990 and 8100,10600 and 5810 and 8730,inactive,-0.245 (inactive) and 1.08 (inactive)
CCCc1c(-c2ccc(O)cc2)nn(-c2ccc(O)cc2)c1-c1ccc(O)cc1,0.165 h (inactive),-1% (inactive),1 (inactive),109% (inactive),1.09 (inactive) and 0.887 (inactive) and 1.03 (inactive),1.1 and 0.322 and 0.755,8030 and 5050 and 7250,7380 and 5690 and 7020,inactive,1.27 (inactive) and 1.6 (inactive)
CC1CCN=C(N)S1 (stereo not given),-0.02 h (inactive),-2% (inactive),1 (inactive),103% (inactive),1.02 (inactive) and 0.923 (inactive),1.68 and 0.753,9440 and 8650,9270 and 9380,inactive,0.31 (inactive) and 1.27 (inactive)
COC(=O)C1=C(C)NC(C)=C([N+](=O)[O-])C1c1ccccc1C(F)(F)F (stereo not given),0.05 h (inactive),-5% (inactive),0.9 (inactive),124% (inactive),1.01 (inactive) and 1 (inactive) and 0.845 (inactive),1.21 and 1.49 and 0.884,9160 and 5080 and 7400,9050 and 5080 and 8750,inactive,-0.7 (inactive) and -0.625 (inactive)
CC(/C=C/c1cccc(Oc2ccc(F)cc2)c1)N(O)C(N)=O (stereo not given),-0.095 h (inactive),0% (inactive),1 (inactive),129% (inactive),1.07 (inactive) and 0.882 (inactive) and 0.954 (inactive),1.69 and 1.06 and 0.78,8210 and 4190 and 6640,7700 and 4750 and 6960,inactive,-1.33 (inactive) and -0.775 (inactive)
